From paper PMC4336329 (PLoS ONE, 2015)
About 14,000 (4.5%) of roughly 310,000 compounds showed an effect of 50% or more. The effect is printed as a negative number. What follows is part of a selection rich in strong results, with near analogues and random picks from the rest.

molecular target: human ether-à-go-go-related gene (hERG) potassium channel (human, UniProt Q12809); test: primary screen, population patch clamp on CHO cells stably expressing hERG; higher = less effect of the substance
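Note: peak tail current of the secondary pulse compared with the same well before compound.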

human ether-à-go-go-related gene (hERG) potassium channel, sequence (Q12809 whole entry, looked up): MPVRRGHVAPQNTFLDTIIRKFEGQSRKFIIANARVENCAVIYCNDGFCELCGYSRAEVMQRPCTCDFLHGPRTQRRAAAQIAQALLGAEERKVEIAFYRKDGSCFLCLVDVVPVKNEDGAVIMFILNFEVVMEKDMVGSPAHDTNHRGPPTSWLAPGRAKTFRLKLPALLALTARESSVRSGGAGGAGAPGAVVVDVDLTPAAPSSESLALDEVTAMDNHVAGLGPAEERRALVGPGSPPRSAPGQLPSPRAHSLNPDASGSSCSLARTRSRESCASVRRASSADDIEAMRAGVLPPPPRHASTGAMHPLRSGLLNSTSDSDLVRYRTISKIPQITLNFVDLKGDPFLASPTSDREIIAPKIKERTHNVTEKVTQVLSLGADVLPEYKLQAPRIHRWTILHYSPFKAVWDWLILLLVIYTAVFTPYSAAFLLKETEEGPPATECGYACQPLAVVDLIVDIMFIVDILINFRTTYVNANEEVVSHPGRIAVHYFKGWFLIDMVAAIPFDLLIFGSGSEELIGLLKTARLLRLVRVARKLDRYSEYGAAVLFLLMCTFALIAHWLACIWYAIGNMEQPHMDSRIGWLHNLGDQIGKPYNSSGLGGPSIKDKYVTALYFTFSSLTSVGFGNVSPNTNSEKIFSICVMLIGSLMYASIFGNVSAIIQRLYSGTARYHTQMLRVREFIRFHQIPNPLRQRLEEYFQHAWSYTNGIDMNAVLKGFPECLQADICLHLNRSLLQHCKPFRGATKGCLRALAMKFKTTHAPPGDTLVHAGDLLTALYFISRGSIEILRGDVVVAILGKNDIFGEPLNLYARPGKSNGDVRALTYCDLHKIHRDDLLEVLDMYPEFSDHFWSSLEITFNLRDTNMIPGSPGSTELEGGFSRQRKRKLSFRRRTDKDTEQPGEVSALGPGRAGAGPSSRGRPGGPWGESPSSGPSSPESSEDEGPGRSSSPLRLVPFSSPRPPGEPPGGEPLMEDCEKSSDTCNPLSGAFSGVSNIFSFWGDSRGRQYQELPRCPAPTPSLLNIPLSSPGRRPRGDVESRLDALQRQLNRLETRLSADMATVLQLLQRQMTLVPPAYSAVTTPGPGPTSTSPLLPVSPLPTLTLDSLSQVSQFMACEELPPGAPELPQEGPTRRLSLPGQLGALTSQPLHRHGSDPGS

| Compound | hERG current change (%, negative = inhibition) at 10uM |
| --- | --- |
| COc1ccc(NC(=O)Cn2nnc(C(=O)Nc3ccc(F)c(Cl)c3)c2N)cc1 | 25.9% |
| O=C(CCc1nnc2n(Cc3ccc(Cl)cc3)c(=O)c3ccccc3n12)NCCN1CCCC1 | -75.8% |
| COc1ccc2[nH]cc(CCNS(=O)(=O)c3ccccc3)c2c1 | 11.7% |
| Cc1ccc(C2CC(c3ccccc3)n3ncnc3N2)cc1 (stereo not shown) | -1.18% |
| CC(C)(O)c1ccc2c(c1)CCC1C(C)(C(=O)O)CCCC21C (stereo not shown) | 4.17% |
| Cc1cc(=O)oc2cc(OCC(=O)N3CCN(c4ccccc4)CC3)ccc12 | -36.6% |
| Cc1ccccc1C(=O)Nc1cccc(NC(=O)c2cccnc2)c1 | -9.39% |
| Cc1ccc(C(=O)NC(C)c2ccc(-n3ccnc3)cc2)o1 (stereo not shown) | -37.4% |
| O=C(OCC(=O)N1CCc2ccccc21)C1CCCN1S(=O)(=O)c1ccc(Cl)cc1 (stereo not shown) | -17.8% |
| CC(=O)n1cc([C@@H]2C=C(C(=O)N3CCOCC3)O[C@H](OCc3ccc(CO)cc3)C2)c2ccccc21 | -74.8% |
| Cc1cc(O)cc2c1C(c1ccc(F)cc1)CC1(CC(C)(C)NC(=S)N1)O2 (stereo not shown) | 14.2% |
| COc1cc(OC)c(N2CC34C=CC(O3)C(C(=O)O)C4C2=O)cc1Cl (stereo not shown) | 4.99% |
| CC(=O)c1c(C)nc(-c2ccc(Cl)cc2)nc1NC(=O)C(C)C | -9.25% |
| Cc1cc(C)nc(/N=C(\N)Nc2ccc(C(C)C)cc2)n1 | -67.5% |
| CCCCCc1ccc(OCCCC[n+]2ccccc2)c(CCCCC)c1.[Cl-] | -66.4% |
| CCOC(=O)c1oc2ccccc2c1NC(=O)c1ccc(S(=O)(=O)N(C)C)cc1 | 13% |
| COc1ccc(C)cc1NC(=O)NC1CCCCCCC1 | 21% |
| CCC(C)NC(=O)Cn1nc(C(F)(F)F)c2c1CCC2 (stereo not shown) | 1.83% |
| Cc1ccccc1C(=O)NC1CC2CCCC(C1)N2Cc1ccc(Cl)cc1 (stereo not shown) | -71% |
| FC(F)Oc1ccc(-n2cc(-c3ccc(Cl)cc3)[n+]3c2CCCCC3)cc1.[Br-] | -78.3% |
| O=C(COc1ccc(-n2cnnn2)cc1)Nc1cccc(Cl)c1Cl | 16.8% |

| Compound | hERG current change (%, negative = inhibition) at 10uM |
| --- | --- |
| Cc1ccc(NC(=S)N(CCCN2CCCC2)Cc2cccn2Cc2ccc(Cl)cc2)cc1 | -22.9% |
| CCCCOc1ccc(CCN)cc1Cl.Cl | -13.7% |
| CC(C(=O)NCCCc1ccccc1)n1cccc1C(=O)c1ccccc1 (stereo not shown) | -5.48% |
| Cc1cccnc1NC(=O)Cn1c(=O)oc2ccccc21 | 23% |
| CCOc1ccc(OCCCC(=O)NCCc2ccc(OC)cc2)cc1 | 25.8% |
| C=CCNC(=S)NNC(=O)c1ccc(OCCCC)cc1 | 10.2% |
| COc1ccc(N2C(=O)C3C(C2=O)C3(c2ccccc2)c2ccccc2)cc1 (stereo not shown) | 0.0654% |
| Cc1ccc(C(=O)C2=C(O)C(=O)N(Cc3cccnc3)C2c2cccc([N+](=O)[O-])c2)o1 (stereo not shown) | -9.76% |
| O=S(=O)(NCCc1ccccc1)c1ccc(-n2cnnn2)cc1 | -56.7% |
| Cc1ccc(Oc2nc(CN3CCOCC3)nc3sc4c(c23)CCC(C)C4)cc1C (stereo not shown) | 7.99% |
| Cn1c(=O)[nH]c(=O)c2c1nc(N1CCOCC1)n2CCc1ccccc1 | -0.713% |
| CCN1CCN(C(CNS(=O)(=O)c2ccc(Br)cc2)c2cccnc2)CC1 (stereo not shown) | -65.8% |
| CN(C(=O)C(Cl)Cl)C1CC2C=CC1C2 (stereo not shown) | 5.29% |
| CC1CCCCC1NC1CCN(C)CC1 (stereo not shown) | 23.9% |
| CCCN1C2=C(C(=O)CCC2)C(c2ccc(O)c(Br)c2)C2=C1CCCC2=O | -18.1% |
| CN(Cc1ccccc1N1CCCC1)C(=O)c1cc2cc(Cl)ccc2o1 | -13.4% |
| CN(CC(=O)Nc1ccc(F)c(F)c1F)C(=O)c1ccc(=O)[nH]c1 | 0.382% |
| C[n+]1c(-c2ccccc2)cc(CCCCc2cc(-c3ccccc3)[n+](C)c(-c3ccccc3)c2)cc1-c1ccccc1.[O-][Cl+3]([O-])([O-])[O-] | -30.6% |
| Cc1sc2nc(CN3CCCCC3)nc(Nc3ccc4c(c3)OCCO4)c2c1C | -85.8% |
| O=C(Nc1ccccc1C(=O)O)c1cc(S(=O)(=O)N2CCOCC2)cs1 | -66.4% |
| Clc1ccc(OCCCn2cncn2)cc1Cl | -12.2% |

| Compound | hERG current change (%, negative = inhibition) at 10uM |
| --- | --- |
| COc1ccccc1C(=O)NC(C)c1cccc2ccccc12 (stereo not shown) | 8.02% |
| CC1=NN(c2ccccc2)C(=O)C1C(=O)c1cc([N+](=O)[O-])cc([N+](=O)[O-])c1 (stereo not shown) | 2% |
| CC(C)(C)NC(=O)CN1CCC(NC(=O)C23CC4CC(CC(C4)C2)C3)CC1 | 28.1% |
| Cl.Nc1nc(Nc2cccc(F)c2)nc2ccccc12 | -19.3% |
| O=C(N/N=C/c1cc([N+](=O)[O-])ccc1O)C1CC1 | 9.47% |
| CCOc1ccc(-c2cc(C(=O)N/N=C(\C)c3cccnc3)c3ccccc3n2)cc1 | 10.6% |
| NNC(=O)c1sccc1OCc1ccc(Cl)cc1Cl | -18.5% |
| COc1ccc(S(=O)(=O)NCC(=O)N(CC(=O)NCc2ccco2)Cc2ccc(F)cc2)cc1 | 1.94% |
| CC1CC(C)(C)NC(=S)N1CC(=O)NCc1ccc(F)cc1 (stereo not shown) | 0.792% |
| O=C(CNC(=O)c1ccco1)NCC(=O)OCc1cccc(C(=O)Oc2ccccc2)c1 | -3.88% |
| CCOC(=O)N1CCC(NS(=O)(=O)c2cc3c(cc2C)NC(=O)CO3)CC1 | -7.84% |
| O=c1cccc2n1CC1CC2CN(c2ncnc3c2cnn3-c2ccccc2)C1 (stereo not shown) | -30% |
| O=C(NCc1ccc(Cl)cc1)c1cccc(S(=O)(=O)N2CCCC2)c1 | -30.9% |
| O=C(O)CSCC(=O)Nc1ccc(C(=O)O)cc1 | 12.5% |
| CCn1c(SC)nnc1-c1sc2cc(Cl)ccc2c1Cl | -55.4% |
| N/C(=N\OC(=O)c1ccc([N+](=O)[O-])cc1)c1cccnc1 | -10.7% |
| COC(=O)c1cc(S(=O)(=O)NCC2CCN(Cc3cccc(F)c3)CC2)cn1C | -18.5% |
| COc1ccc(C2c3ccc(O)cc3Oc3ncn4nc(-c5cccnc5)nc4c32)cc1OC (stereo not shown) | -56.9% |
| O=C(Nc1ccc(C(=O)N2CCN(c3ccccc3F)CC2)cc1)C1=CSCCO1 | -50.3% |
| O=C(c1cccc(N2C(=O)c3ccccc3C2=O)c1)N1CCCC(C(F)(F)F)C1 (stereo not shown) | -53.9% |
| O=C(CN(Cc1ccccc1)S(=O)(=O)c1ccc(F)cc1)NCc1ccncc1 | -52.3% |

| Compound | hERG current change (%, negative = inhibition) at 10uM |
| --- | --- |
| COc1cc2c(cc1OC)CN(c1ccc(C(F)(F)F)cn1)CC2 | 15.9% |
| CCCC(C)C1(CC)C(=O)NC(=Nc2ccc(F)cc2)NC1=O (stereo not shown) | 17.5% |
| Cc1ccc(C(C)C)cc1OCCOCCN1CCCC1 | -38.9% |
| N/C(=N\OC(=O)COc1ccc2ccccc2c1)c1ccccn1 | -1.39% |
| CCOC(=O)C1=C(COC(=O)COc2ccc(Br)cc2)NC(=O)NC1C (stereo not shown) | 2.16% |
| CN(Cc1ccccc1)C(=O)C1CCCN(Cc2cccc(Cl)c2)C1.O=C(O)C(=O)O (stereo not shown) | -23.5% |
| COc1cccc(C(=O)N(C)CC2CCN(CCc3cccc(C(F)(F)F)c3)CC2)c1 | -70.8% |
| O=C(NCc1nc(-c2ccc(C(F)(F)F)cc2)no1)c1cccs1 | 5.51% |
| CC(=O)Nc1ccc(NC(=O)C(C)OC(=O)c2cccc(S(=O)(=O)N3CCCC3)c2)cc1 (stereo not shown) | 10.4% |
| CN(C)CCNC(=O)c1ccc2c(c1)N(Cc1ccc(F)cc1)CCS2 | -32.8% |
| COc1ccc(-c2csc(N)n2)cc1 | -6.71% |
| CCOC(=O)c1[nH]c2cc(OC)c(OC)cc2c1NC(=O)c1ccc2c(c1)OCO2 | -4.45% |
| Cn1c(=O)c2c(SCc3cccnc3)nc(CC(C)(C)C)nc2n(C)c1=O | -59.6% |
| COc1ccc2c(C(=O)c3ccc(C)cc3)n(CCCC(N)=O)[n+]([O-])c2c1 | -44.2% |
| O=C1CCc2cc(S(=O)(=O)NCc3ccccc3Cl)ccc2N1 | -23.4% |
| Cc1ccc(C2=NN(C(=O)c3ccccc3F)C(c3ccccc3F)C2)cc1 (stereo not shown) | 19% |
| O=C(CSc1nnnn1-c1ccc(O)cc1)Nc1ccc(N2CCOCC2)c(Cl)c1 | -1.58% |
| CCc1ccc(/C=C2\SC(=S)N(CCCC(=O)Nc3nccs3)C2=O)cc1 | 8.83% |
| COc1cc(OC)cc(C(=O)Nn2cc(C(=O)N3CCN(C)CC3)c3ccccc3c2=O)c1 | 2.72% |
